Source: PubChem BioAssay AID1159580 (chemical genetic matrix, 2015)
Where “and” joins values, the source holds several entries; their conditions need not be identical. Identical values can stand only once. About 2,000 (36%) of roughly 5,500 compounds were called active. Not shown: some 18% with an inconclusive outcome. Rule as the data show it: active = normalized growth mostly below about 0.91 (no sharp cut-off); inconclusive = no clear call, values can overlap the other calls; inactive = mostly above about 0.92. The list shows a part of the results.

Experiment: chemical genetic growth profiling, strain panel (AID 1159580);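 also: tested at 20 µM; growth read once vehicle control cultures reached saturation at 30 °C; 1 = growth at the plate median or of vehicle wells; lower values mean less growth of the strain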
Conditions: S. cerevisiae deletion strains, growth OD

Measured: normalized growth

COc1ccc2[nH]cc(CCN)c2c1
inactive: locus YAL013W, strain DEP1, active compounds read low 0.982 | locus YAL021C, strain ccr4, active compounds read low 1.04 | locus YAL026C, strain drs2, active compounds read low 0.987 | locus YAL030W, strain snc1, active compounds read low 0.995 | locus YAL040C, strain CLN3, active compounds read low 0.967 | locus YBL061C, strain skt5, active compounds read low 0.989 | locus YBR009C, strain hhf1, active compounds read low 1.02 | locus YBR021W, strain FUR4, active compounds read low 0.985 | locus YBR023C, strain chs3, active compounds read low 1 | locus YBR171W, strain sec66, active compounds read low 0.993 | locus YBR229C, strain ROT2, active compounds read low 0.95 | locus YBR231C, strain swc5, active compounds read low 0.986 | locus YBR279W, strain paf1, active compounds read low 0.995 | locus YCL011C, strain gbp2, active compounds read low 1.01 | locus YCL016C, strain dcc1, active compounds read low 1.02 | locus YCL029C, strain bik1, active compounds read low 0.998 | locus YCL061C, strain MRC1 (second series), active compounds read low 1 | locus YCL061C, strain MRC1, active compounds read low 0.998 | locus YCL069W, strain vba3, active compounds read low 0.992 | locus YCR088W, strain abp1, active compounds read low 0.99 | locus YDL005C, strain med2, active compounds read low 1.02 | locus YDL035C, strain GPR1, active compounds read low 0.985 | locus YDL040C, strain nat1, active compounds read low 0.991 | locus YDL074C, strain BRE1, active compounds read low 0.999 | locus YDL101C, strain DUN1, active compounds read low 0.989 | locus YDL134C, strain PPH21, active compounds read low 0.973 | locus YDL185W, strain tfp1, active compounds read low 0.97 | locus YDL192W, strain arf1, active compounds read low 0.989 | locus YDR001C, strain nth1, active compounds read low 0.989 | locus YDR069C, strain doa4, active compounds read low 0.971 | locus YDR101C, strain arx1, active compounds read low 0.998 | locus YDR137W, strain rgp1, active compounds read low 1.01 | locus YDR150W, strain NUM1, active compounds read low 0.963 and 0.992 | locus YDR159W, strain sac3, active compounds read low 0.933 | locus YDR162C, strain NBP2, active compounds read low 0.945 | locus YDR195W, strain ref2 0.951 | locus YDR297W, strain sur2, active compounds read low 0.989 | locus YDR318W, strain mcm21, active compounds read low 0.995 | locus YDR334W, strain swr1, active compounds read low 0.982 | locus YDR335W, strain msn5, active compounds read low 0.995 | locus YDR363W, strain ESC2, active compounds read low 0.978 | locus YDR388W, active compounds read low 0.986 | locus YDR392W, strain spt3, active compounds read low 0.951 | locus YDR502C, strain sam2, active compounds read low 0.995 | locus YEL003W, strain gim4, active compounds read low 0.986 | locus YEL037C, strain rad23, active compounds read low 0.988 | locus YEL061C, strain CIN8 (second series), active compounds read low 0.989 | locus YEL061C, strain CIN8, active compounds read low 0.977 | locus YER002W, strain NOP16, active compounds read low 1.01 | locus YER015W, strain faa2, active compounds read low 1 | locus YER016W, strain bim1, active compounds read low 0.991 | locus YER110C, active compounds read low 0.964 | locus YER111C, strain swi4, active compounds read low 1 | locus YER155C, strain BEM2 (second series), active compounds read low 0.978 | locus YER155C, strain BEM2, active compounds read low 0.993 | locus YER167W, strain BCK2, active compounds read low 0.987 | locus YFR010W, strain ubp6, active compounds read low 0.979 | locus YGL078C, strain dbp3, active compounds read low 0.984 | locus YGL086W, strain mad1, active compounds read low 0.966 | locus YGL167C, strain pmr1, active compounds read low 0.994 | locus YGL173C, strain kem1, active compounds read low 0.997 | locus YGL227W, strain vid30, active compounds read low 0.983 | locus YGL240W, strain doc1, active compounds read low 0.986 | locus YGL248W, strain PDE1, active compounds read low 0.981 | locus YGL253W, strain hxk2, active compounds read low 0.974 | locus YGR078C, strain PAC10, active compounds read low 0.999 | locus YGR135W, strain pre9, active compounds read low 0.989 | locus YGR229C, strain SMI1, active compounds read low 1.02 | locus YGR252W, strain gcn5, active compounds read low 0.843 | locus YHR013C, strain ard1, active compounds read low 0.973 | locus YHR027C, strain rpn1, active compounds read low 1 | locus YHR030C, strain SLT2, active compounds read low 0.985 | locus YHR079C, strain IRE1 (second series), active compounds read low 0.992 | locus YHR094C, strain hxt1, active compounds read low 0.984 | locus YHR129C, strain ARP1, active compounds read low 0.996 | locus YHR142W, strain chs7, active compounds read low 1 | locus YHR200W, strain rpn10, active compounds read low 0.991 | locus YIL066C, strain RNR3, active compounds read low 0.99 | locus YIL073C, strain SPO22, active compounds read low 0.938 | locus YIL125W, strain kgd1, active compounds read low 0.975 | locus YIR030C, strain dcg1, active compounds read low 0.976 | locus YJL092W, strain hpr5, active compounds read low 0.999 | locus YJL095W, strain BCK1 (second series), active compounds read low 0.992 | locus YJL095W, strain BCK1, active compounds read low 1.04 | locus YJL115W, strain asf1, active compounds read low 0.99 | locus YJL129C, strain trk1, active compounds read low 0.995 | locus YJL134W, strain LCB3, active compounds read low 0.988 | locus YJL154C, strain vps35, active compounds read low 0.981 | locus YJL164C, strain tpk1, active compounds read low 1.02 | locus YJL166W, strain qcr8, active compounds read low 1.01 | locus YJL168C, strain set2, active compounds read low 0.999 | locus YJL187C, strain SWE1 (second series), active compounds read low 0.993 | locus YJL187C, strain SWE1, active compounds read low 1.01
